A selection: hits, their analogues and other compounds. The true share with any hit is near 8.9%.
12-hLO inh: inhibitors of human 12-lipoxygenase (ALOX12); P18054; purified 12-hLO, xylenol orange hydroperoxide absorbance; Potency, µM (doses to about 57.1 µM), for inactives: top-dose activity change, negative = inhibition, hits mostly inhibitors; 0.12% of 150,000 active; AID 1452; also: potency is read from the fitted curve at half-maximal effect; nearly all actives have a fitted effect of over 55% in size
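Hydroperoxide formation by human 12-lipoxygenase from 40 uM arachidonic acid was followed colorimetrically via ferric-xylenol orange complex, using the 573/405 nm absorbance ratio. Enzyme concentration was 150 nM, with 30 min reaction at room temperature.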
IMPase Li inh: IMPase inhibition in cells with lithium potentiation; CHO-M1 cells, IP1 TR-FRET (IP-One), carbachol + lithium; AID 1457; 0.35% of 210,000 active; Potency, µM (highest dose often 59.4 µM), inactives show at the highest dose activity, negative = IMPase inhibition, actives largely listed as inhibitors;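 also: IP1 builds up when IMPase is blocked and the TR-FRET signal falls; potency is read from the fitted curve at half-maximal effect; plate controls were basal vehicle for no effect and high inhibitor control for full effect; nearly all actives have a fitted effect of over 50% in size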
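Concentration–response in CHO-M1 cells, lithium-potentiated; 30 min at 37C. IP1 detected by competitive TR-FRET after 10 min lysis at RT. Hill-fitted AC50.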
HPGD inh: inhibitors of human 15-hydroxyprostaglandin dehydrogenase (HPGD). AID 894. P15428. purified HPGD, NADH fluorescence kinetic, PGE2 substrate. 4.3% of 150,000 active. Potency, µM, inactives show at the top dose activity change, negative = inhibition, actives largely listed as inhibitors; active = well fitted inhibition curve with a large enough effect, not every such curve was filed as active; inconclusive = small, poorly fitted or top-dose-only effect, or another doubt; inactive = no such curve, though single readings can be large or run the other way; also: potency is read from the fitted curve at half-maximal effect
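NADH formation kinetics: reaction with 30 uM PGE2 and 1 mM NAD+ (final), 20 nM enzyme, Tris-HCl pH 8 with Tween 20, after 15 min compound preincubation at room temperature. Fluorescence change, last versus first of five reads.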
IMPase inh: cell-permeable inhibitors of inositol monophosphatase (IMPase). CHO-M1 cells, IP1 accumulation, HTRF TR-FRET ratio. AID 901. P97697. inhibition (IP1 accumulation), % at 46.1 µM. 120,000 tested, under 10 active; active = well fitted curve in the direction sought with a large enough effect in the signal ratio, not every such curve was filed as active; inconclusive = small, poorly fitted or top-dose-only effect, or a change in a side signal; inactive = no such curve, though single readings can be large or run the other way; the % refers to the signal ratio;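 also: cells stimulated with carbachol in lithium chloride buffer; plate controls were DMSO basal wells for no effect and reference inhibitor wells for full effect; higher means more IMPase inhibition seen as more IP1 and lower FRET ratio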
Target sequence (P97697 whole entry, looked up): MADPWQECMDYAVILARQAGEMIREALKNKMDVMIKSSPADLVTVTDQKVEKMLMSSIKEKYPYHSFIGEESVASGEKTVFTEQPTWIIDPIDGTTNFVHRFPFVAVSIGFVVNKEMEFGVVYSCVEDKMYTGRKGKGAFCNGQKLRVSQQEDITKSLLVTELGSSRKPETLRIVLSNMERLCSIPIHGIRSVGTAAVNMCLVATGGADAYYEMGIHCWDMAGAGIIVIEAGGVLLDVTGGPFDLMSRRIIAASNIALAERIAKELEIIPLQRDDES
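CHO-M1 cells (CHO stably expressing M1 receptor), compound up to 46 uM final, stimulated with carbachol (50 uM as added) in buffer with 50mM LiCl, pH 7.4, 30 min at 37C. Cytosolic IP1 read by TR-FRET; AC50 from Hill fits.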
ALDH1A1 block: ALDH1A1 (human) enzyme inhibition; Purified ALDH1A1, NADH fluorescence, propionaldehyde substrate; Potency, µM (highest dose often 75.3 µM), without a hit: at the top dose activity, negative = inhibition, most hits filed as inhibitors; 7.3% of 220,000 active; AID 1030; active = well fitted inhibition curve with a large enough effect, not every such curve was filed as active; inconclusive = small, poorly fitted or top-dose-only effect, or another doubt; inactive = no such curve, though single readings can be large or run the other way;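 also: potency is read from the fitted curve at half-maximal effect; plate controls were no enzyme wells and a reference inhibitor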
NPSR antag: antagonists of human neuropeptide S receptor cAMP signaling; Q6W5P4; CHO-NPSR cells, cAMP TR-FRET, antagonist mode; Potency, µM (series often up to 38.3 µM), for the others: at the top dose activity change, negative = inhibition, most hits filed as inhibitors; 1% of 220,000 active; AID 1461; also: potency is read from the fitted curve at half-maximal effect; nearly all actives have a fitted effect of over 50% in size
Target sequence (Q6W5P4 whole entry, looked up): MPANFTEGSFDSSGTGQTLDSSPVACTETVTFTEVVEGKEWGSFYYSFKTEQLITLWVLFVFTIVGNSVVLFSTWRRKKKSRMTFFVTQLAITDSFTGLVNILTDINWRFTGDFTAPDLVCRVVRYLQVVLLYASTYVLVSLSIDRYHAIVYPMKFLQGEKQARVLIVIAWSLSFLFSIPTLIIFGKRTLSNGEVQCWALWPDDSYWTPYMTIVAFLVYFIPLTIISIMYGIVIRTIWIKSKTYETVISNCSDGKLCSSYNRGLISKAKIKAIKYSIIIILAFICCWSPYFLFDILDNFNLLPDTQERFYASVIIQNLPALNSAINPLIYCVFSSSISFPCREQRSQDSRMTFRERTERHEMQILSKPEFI
* marks the source's active call; other numbers are inactive results; ? = inconclusive; . = not tested or not shown; [ ] = remark or other dose. Unless noted, calls follow the shape of the dose curve; as a rule, active = well fitted curve in the direction sought with a large enough effect; inconclusive = small, poorly fitted or top-dose-only effect, or another doubt; inactive = no such curve, though single readings can be large; an effect the other way counts as inactive or inconclusive. Unless noted, % is scaled to controls: 0 for no effect and ±100 for the full control effect.

SMILES	12-hLO inh	IMPase Li inh	HPGD inh	IMPase inh	ALDH1A1 block	NPSR antag
Cc1[nH][nH]c(=O)c1C(c1ccc([N+](=O)[O-])cc1)c1c(C)[nH][nH]c1=O	.	.	.	.	?	-26%
CCOC(=O)C1=C(C)NC(=O)NC1c1ccc(-c2ccc(Cl)cc2)o1 (configuration not stated)	.	12%	.	.	6%	-27%
COc1ccc(-c2csc(NNC3=NCCCCC3)n2)cc1	.	19%	.	.	13µM*	-24%
COc1cccc(-n2nnc3c(=O)n(Cc4ccccc4F)cnc32)c1	-12%	-7%[38.3 µM]	5.6µM*	-1	?	-16%[46.1 µM]
O=C(/C(=C/O)N=Nc1ccccc1)c1ccncc1	-14%	25%[38.3 µM]	-23%	9	1.3µM*	?
O=S(=O)(c1ccccc1)N1CCC2(CC1)CN(c1ccncc1)C2	1%	17%	-27%	.	-8%	.
COC(=O)CC1(c2ccc(OC)cc2)C(=O)c2ccccc2C1=O	.	.	.	.	.	5%
Cc1ccc(NCC(=O)c2ccc([N+](=O)[O-])cc2)cc1	.	11%	.	.	7.9µM*	-6%
OCCN1CCN(CC(O)COCCOc2ccc(Br)cc2)CC1 (configuration not stated)	3%	-1%	-9%	.	3%	12%
Cc1ccc(NC(=S)N/N=C/c2cccn2Cc2ccccc2F)cc1	.	.	.	.	.	-6%
Cn1c(-c2ccccc2)cnc1SCC(N)=O	0%	-2%[38.3 µM]	-5%	-7	1%	-10%[46.1 µM]
CC1CN(S(=O)(=O)c2cccc(C(F)(F)F)c2)CC(C)O1 (configuration not stated)	.	.	.	.	.	-10%
COc1ccc(-c2noc(=O)n2CC(=O)N2CCC(Cc3ccccc3)CC2)cc1	.	2%	.	.	25µM*	16%
COc1ccc(C(=O)CSc2nc(C(C)(C)C)nc3ccccc23)cc1	.	11%	.	.	14µM*	37%
O=C(CN1C(=O)C2C3CCC(C3)C2C1=O)NCc1ccco1 (configuration not stated)	.	-8%	.	.	0%	-26%
CCc1nc2ccc(C(=O)Nc3cccc(C(C)=O)c3)cc2nc1CC	0%	.	.	0	?	-8%[46.1 µM]
CN(C)C(=O)/C(=C\c1cccc(Oc2ccccc2)c1)NC(=O)c1ccccc1	0%	7%	-8%	10	0%	21%
CC1(C)CC(=O)C(C=Nc2ccc(C(=O)c3ccccc3)cc2N=CC2=C(O)CC(C)(C)CC2=O)=C(O)C1	.	20%	.	.	10µM*	1%
COC(=O)C(C)Sc1nc2c(c(=O)n1-c1ccccc1)SCC2 (configuration not stated)	3%	-10%[38.3 µM]	-8%	0	3.2µM*	9%[46.1 µM]
O=S(=O)(c1ccccc1)N1CCCC1c1cccs1 (configuration not stated)	.	.	.	.	9%	14%
Cc1cc(C)c(S(=O)(=O)NC(C)C)c(C)c1-n1cnnn1	.	6%	.	.	2%	-9%
COc1ccc(NC(=O)c2ccc3c(=O)n(-c4ccc(OC)cc4OC)c(=S)[nH]c3c2)cc1	.	9%	.	.	13µM*	-48%
O=C1OCCC1Sc1nnnn1-c1ccccc1 (configuration not stated)	-1%	-10%[38.3 µM]	-12%	5	?	-2%[46.1 µM]
O=c1[nH]c2ccccc2c2nc3ccccn3c12	-1%	-3%[38.3 µM]	-21%	-1	-4%	3%[46.1 µM]
Cc1onc(-c2c(F)cccc2Cl)c1-c1nnc(-c2cccc3ccccc23)o1	.	.	.	.	.	33%
SMILES	12-hLO inh	IMPase Li inh	HPGD inh	IMPase inh	ALDH1A1 block	NPSR antag
CC1(C)C/C(=N\O)C(C(O)c2cccc([N+](=O)[O-])c2)C(C)(C)N1 (configuration not stated)	.	.	.	.	.	40%
CC(C)c1ccc(/C=C/C(=O)NCCC2=CCCCC2)cc1	?	18%	-25%	13	4.5µM*	-13%[46.1 µM]
CN(Cc1cccc(F)c1)C(=O)c1ccc(S(=O)(=O)C(F)F)cc1	-3%	1%[38.3 µM]	32µM*	7	?	-1%[46.1 µM]
CCN(CC)S(=O)(=O)c1ccc2c(c1)nc(CCC(=O)O)n2CC	.	-1%	.	.	6%	12%
O=C(Nc1ccc(C(=O)N2CCCCC2)cc1)C1CCCCC1	-6%	2%[38.3 µM]	2µM*	6	?	-8%[46.1 µM]
CN(C(=O)c1ccc2c(Cl)c3c(nc2c1)CCC3)c1ccccc1	2%	16%	4.5µM*	.	?	-13%
O=C(O)c1cccnc1SCc1cccc(Cl)c1	.	4%	.	.	8%	-6%
CCn1cc(C(=O)NCc2ccco2)c(=O)c2cc(S(=O)(=O)N3CCc4ccccc4C3)ccc21	-8%	15%[38.3 µM]	-30%	?	20µM*	-27%[46.1 µM]
CCOC(=O)c1ccc(N2Cc3ccccc3C2)cc1O	-4%	20%[38.3 µM]	-18%	-10	20µM*	-27%[46.1 µM]
CC(=O)N1CCC2(CC1)CN(c1ccccc1)C2	-6%	27%	-7%	.	16µM*	.
Cc1c(CN(C)C(=O)c2sc3cc(Cl)ccc3c2Cl)cnn1C	-3%	5%[38.3 µM]	20µM*	-2	?	-4%[46.1 µM]
COc1ccc(C2CC(=O)N(CCCN(C)CCc3ccc(OC)c(OC)c3)C2)cc1 (configuration not stated)	.	13%	.	.	14µM*	11%
c1ccc2c(-c3nnc4n3CCCCC4)c[nH]c2c1	7%	-14%[38.3 µM]	25µM*	7	-15%	-9%[46.1 µM]
NS(=O)(=O)c1ccc(NC(=O)c2ccc(-c3ccccc3)cc2)cc1	.	8.9µM*	.	.	-8%	-38%
O=C(NCc1ccco1)Nc1ccc(Br)cc1	-8%	-6%[38.3 µM]	-8%	2	3%	-9%[46.1 µM]
COc1cc(CNc2ccc3[nH]c(=O)[nH]c3c2)ccc1OCC(=O)NC(C)(C)C	-7%	31%[38.3 µM]	?	?	?	?

Screens from PubChem BioAssay.
